Data on 88 compounds can be found in ChEMBL document CHEMBL3988442, “University of Dundee, Small-Polar-MMV Screening Library” (2021).

This test relates to Plasmodium falciparum. Briefly: Plasmodium falciparum sporozoite viability assay. In kind it is functional, organism-based. Further details: scale not given: in the data most compounds retested in dose-response had high values.

Several values for one entry are separate records, joined by “and”; a condition that tells them apart may be missing. Equal values may be shown once. About 290 (0.85%) of roughly 34,000 compounds showed an effect of 50% or more. The sample as a whole holds a higher share of strong results than the screen did.

Turning to `COCc1cnc2n1CCN(C(=O)c1ocnc1C)C2C` (stereo not drawn), the “Percent Effect” value was found to be 4.866%.
The same measure, in the same setting: with `c1cc(C2CCN(c3cnccn3)CC2)ccn1` the figure was 11.86%.
On the same count and under the same terms, next, `O=C(NCC1CCCO1)c1nc2c(s1)CCCN2C(=O)C1CC1` (stereo not drawn): -5.565%.
The same measure, in the same setting: next, `COc1ccc(C(=O)N(C)Cc2c(C)noc2C)cn1`: 8.528%.
In the case of `Cc1nc(C)c(CNC(=O)N2CCc3ccccc3C2CO)s1` (stereo not drawn), the “Percent Effect” value is -12.91%.
`CCCOC(=O)N1CCn2nc(-c3nc4ccccc4n3C)cc2C1`: the “Percent Effect” value (10 mM as filed; unlikely as a test dose) is 47.05% and 19.27%.
Still for that read-out and setting: next, `O=C(c1ccc(C2CCCO2)s1)N1CCS(=O)(=O)CC1` (stereo not drawn): 6.394% and 9.158% and -11.41%; `Cl.c1cc(OCc2ccc3c(c2)OCO3)ccc1CNC1CC1`: 33.09% and 60.95% and 82.86%; `Cc1nnc2n1CCN(C(=O)c1cc(C)n(-c3ccccn3)c1C)C2`: -4.516% and -0.613% and 8.394%.
With `O=S(=O)(C1CC1)N1CCC2(COCc3cnc(-c4cccnc4)nc32)C1` (stereo not drawn), the “Percent Effect” value is recorded as 9.968%.
Take `Cc1cc(C(=O)N2CCN(c3ncc4c(n3)CCOC4)CC2)sc1C`: the “Percent Effect” value was found to be -7.443%.
Same read-out and setting: next, `CC(Cn1ccnc1)NC(=O)C1(c2ccc(F)cc2)CCCC1` (stereo not drawn): 23.02%.
Turning to `Cc1cs/c(=N/C(=O)c2csc(NCC(C)C)n2)[nH]1`, for the setting “10 mM as filed; unlikely as a test dose”, the “Percent Effect” value is -15.12% and -26.88%.
`O=C(CO)N1CCC(CCc2ccnc(Nc3cnccn3)c2)CC1`: the “Percent Effect” value turned out to be -3.121%.
Consider `O=C(Nc1ccccc1)c1nn(C2CCS(=O)(=O)C2)c2c1CCCC2` (stereo not drawn), for which the “Percent Effect” value (10 mM as filed; unlikely as a test dose) was 23.34% and 42.14% and 38.32%.
On to `COc1ccc(C(CO)NC(=O)Nc2cccc(C(C)=O)c2)cc1` (stereo not drawn), for which, under “10 mM as filed; unlikely as a test dose”, the “Percent Effect” value is 15.43% and 22.65%.
For the compound `COc1cccc(-c2noc(C3CCN(Cc4cn(C)nc4C)C3)n2)c1` (stereo not drawn), the “Percent Effect” value (10 mM as filed; unlikely as a test dose) was 82.7% and 74.22% and 69.73%.
Still for that read-out and setting: with `CCc1nccn1C1CCCN(C(=O)CCOCC(F)(F)F)C1` (stereo not drawn) the figure was 0.2657% and 18.61% and -4.801%; with `COc1ccc(COCC(=O)N2CCN(CC(C)(C)O)CC2)cc1`, 7.514% and -16.19% and -8.725%; with `COCCn1ccc2c(NC(=O)c3n[nH]c4c3CCC4)cccc21`, -3.571% and -16.58% and -12.91%.
In the case of `CC(NC(=O)NCCn1ccnc1)c1ccc2c(c1)OCCO2` (stereo not drawn), the “Percent Effect” value came out at -2.596%.
As to `Cl.Cn1ccnc1CNC(=O)c1cnc(C2CCNCC2)cn1`, the “Percent Effect” value was 2.787%.
Turning to `CNC(=O)c1cn[nH]c1C1CCCN1C(=O)c1cccnc1` (stereo not drawn), the “Percent Effect” value is on record as 6.523%.
As for `CCc1n[nH]c(C(=O)NCCn2ccnc2C)c1C`, the “Percent Effect” value (10 mM as filed; unlikely as a test dose) was -3953% and -3827%.
The same measure, in the same setting: with `OCC1CCCN1c1cc(NCCc2ccsc2)ncn1` (stereo not drawn) the figure was 86.32% and 73.55%; with `Cc1noc(CN(CCc2ccco2)Cc2cccc(C#N)c2)n1`, -11.78% and -9.281%.
On the same count and under the same terms, with `Cc1nc(CN2CCc3c(nc(C4CC4)n3C)C2)nc2ccccc12` the figure was -16.27% and -10.13%; with `CCN(CC)c1ccc(NC(=O)NCC2CCOC2)cn1` (stereo not drawn), -11.53% and -8.697%; with `CCC(CC)c1nnc(NC(=O)N2CCC(C(N)=O)CC2)s1`, -8.76% and -13.24%.
Consider `Cc1ccc(Nc2nccc(C3CCCN(CC(=O)N(C)C)C3)n2)nc1` (stereo not drawn), for which the “Percent Effect” value (10 mM as filed; unlikely as a test dose) was 76.43% and 66.32% and 68.98%.
For `Cc1cccc(NC(=O)[C@@H]2CCCN2Cc2ccc(C#N)cc2F)n1`, the “Percent Effect” value came to -15.69%.
The same measure, in the same setting: next, `Cn1ccnc1C(=O)N[C@@H]1CN(Cc2ccoc2)[C@@H]2CCCO[C@@H]21.O=C(O)C(F)(F)F`: 4.904%.
As to `CNc1cc(C)nc(N2C[C@H](NC(=O)C3CCOCC3)[C@@H](C3CC3)C2)n1`, for the setting “10 mM as filed; unlikely as a test dose”, the “Percent Effect” value is -9.822% and -7.832% and -7.881%.
Consider `NC(=O)CN1CCCC(c2ccnc(Nc3ncccn3)c2)C1` (stereo not drawn), for which the “Percent Effect” value (10 mM as filed; unlikely as a test dose) is 24.34% and 12.28% and 9.246%.
On the same count and under the same terms, next, `CN1CCN(C2CCN(c3ccnc(-c4ccccc4)n3)CC2)C1=O`: -12.56% and 9.01% and -14.11%.
Take `COc1cccc(Nc2nc(C3CCNCC3)c3sc(C)c(C)n23)c1.Cl`: the “Percent Effect” value (10 mM as filed; unlikely as a test dose) is 77.36% and 36.71% and 52.33%.
Still for that read-out and setting: with `CN(C)c1ccc(NC(=O)N2CCCCCC2c2ccncc2)cn1` (stereo not drawn) the figure was -8.99% and -20.34% and -20.82%.
Regarding `Cc1cnn(CC2CN(Cc3ccccn3)CCO2)c1` (stereo not drawn), the “Percent Effect” value is given as -1.077%.
As for `O=C(NC1=NCCCN1c1ccc(Cl)cc1)c1cccc(Cl)c1`, where the note is “10 mM as filed; unlikely as a test dose”, the “Percent Effect” value was -9.725% and -15.1% and -5.453%.
The same measure, in the same setting: with `Cc1cccc(NC2CCN(C(=O)Nc3ccncc3)CC2)n1` the figure was -1.906% and 4.517% and 18.88%.
As to `O=C1NCCN2CCN(C(=O)NCCc3ccccc3)CC12` (stereo not drawn), the “Percent Effect” value (10 mM as filed; unlikely as a test dose) was 64.04% and 69.93%.
Regarding `O=c1cc(N2CCNCC2)cnn1CCc1ccc(F)cc1`, the “Percent Effect” value (10 mM as filed; unlikely as a test dose) was -29.24% and -24.74%.
Still for that read-out and setting: next, `c1ccc2sc(N3CCC4(CCCN4Cc4ncc[nH]4)CC3)nc2c1`: 21.32% and 38.1%; `O=C(Cc1ccc(F)cc1)NCCNc1cc(N2CCCC2)cnn1`: 2.363% and 4.651%; `Cc1cn2c(n1)C(CNCC1=Cc3ccccc3OC1)CCC2` (stereo not drawn): 102.3% and 118.3% and 103.2%.
Consider `COc1ccc(CN2C[C@@H]3OCCN(C)[C@@H]3C2)cc1.O=C(O)C(F)(F)F`, for which the “Percent Effect” value is given as -4.875%.
Still for that read-out and setting: with `COc1ccc(-c2cnc(N(C)C)nc2C2CN(C(C)=O)CCO2)cc1` (stereo not drawn) the figure was 14.8%; with `CC(C(=O)N1CCN(Cc2ccc3c(c2)OCO3)CC1)n1ccnc1` (stereo not drawn), 3.608%.
In the case of `CSc1nnc(CNC(=O)Nc2ccccc2F)n1C`, the “Percent Effect” value was -0.259%.
Regarding `Cc1nc(N(CCC(N)=O)Cc2ccccc2)c2nc(C)oc2n1`, the “Percent Effect” value stood at 2.982%.
The same measure, in the same setting: next, `Cc1ccnc(NC(=O)c2cncc(C3CCNCC3)n2)c1`: 28.13%.
As to `Cc1cccc2sc(NC(=O)CN3CCC(C)CC3)nc12`, the “Percent Effect” value (10 mM as filed; unlikely as a test dose) is 5.902% and -3.165%.
For `CN(C)C(=O)CN1CCCC1c1nccnc1Nc1ccccn1` (stereo not drawn), the “Percent Effect” value was -3.467%.
Same read-out and setting: with `C[C@H](NS(C)(=O)=O)C(=O)NCc1cc(-c2ccco2)n[nH]1` the figure was -6.52%; with `CCc1ccc(C(=O)NCc2ccnc(N3CCN(C)CC3)c2)o1`, 8.293%.
On to `CN(C)S(=O)(=O)NCC1CCN(Cc2ccccc2F)CC1`, for which the “Percent Effect” value (10 mM as filed; unlikely as a test dose) was -11.15% and -13.88%.
The same measure, in the same setting: with `COCCn1ccc2c(C(=O)Nc3nc4c(s3)CCC4)cccc21` the figure was 69.11% and 95.7% and 86.17%; with `CN1CCCC1CCn1ccnc1-c1nc(-c2ccccc2)no1` (stereo not drawn), 77.95% and 70.89%.
`Cc1cc(OCC(O)c2nc3c([nH]2)CC(C)(C)CNC3=O)ccc1Cl` (stereo not drawn): the “Percent Effect” value was 5.403%.
Still for that read-out and setting: next, `Cc1cc(C)n(CC2CCCN2CCS(C)(=O)=O)n1` (stereo not drawn): 6.268%; `COc1cc(N[C@@H](Cc2ccccc2)C(N)=O)ncn1`: 10.88%; `Cc1noc(C)c1CC(=O)N1CCCC(n2ccnc2C)C1` (stereo not drawn): -6.625%.
For the compound `CC(C)(C)c1cn2nc(N3CCCC(Cn4cncn4)C3)sc2n1` (stereo not drawn), the “Percent Effect” value (10 mM as filed; unlikely as a test dose) is 61.38% and 60.13% and 50.37%.
Regarding `O=S1(=O)CCC(N(Cc2nc(-c3ccccn3)no2)Cc2cccs2)C1` (stereo not drawn), the “Percent Effect” value amounted to 22.13%.
For the compound `COc1ccnc(N2CCN(CC(=O)N3CCOC(C)C3)CC2)n1` (stereo not drawn), the “Percent Effect” value is -0.9874%.
For `c1cnn(CC2CN(c3ncnc4[nH]ccc34)CCO2)c1` (stereo not drawn), the “Percent Effect” value is recorded as -8.614%.
`N#Cc1c(N)nc2c(c1C1CCOC1)CCc1cc(O)ccc1-2` (stereo not drawn): the “Percent Effect” value is given as 4.476%.
On the same count and under the same terms, next, `Cc1cc(OCCC(=O)NCc2ccc(F)cc2)nnc1C`: 1.961%.
Consider `C[C@H](NS(C)(=O)=O)C(=O)NCc1cc(-c2ccco2)n(CC(F)(F)F)n1`, for which the “Percent Effect” value turned out to be 3.472%.
Still for that read-out and setting: with `COc1cc(NC(=O)c2ccc(F)cc2Cl)c(C(=O)N(C)C)cc1OC` the figure was -12.25%; with `COCCC(=O)N1CCCN(Cc2nccn2C(C)C)CC1`, 9.219%; with `Cc1ccc(CN2CCCC(c3cncc(C)n3)C2)cn1` (stereo not drawn), 7.699%.
Still for that read-out and setting: with `CCOc1ccc(-c2cc(=O)n3c(n2)CCCCC3)cc1` the figure was -4.121%; with `CC(C)c1ncc2c(n1)CN(Cc1nc(-c3ccsc3)no1)CC2`, 18.76%.
On to `CC(NC(=O)Nc1ccc(OC2CCCC2)cc1)c1nc[nH]n1` (stereo not drawn), for which the “Percent Effect” value (10 mM as filed; unlikely as a test dose) is 68.07% and 85.04%.
On to `CCCC(=O)N1CCCC(c2ccccn2)C1` (stereo not drawn), for which the “Percent Effect” value was -4.87%.
On the same count and under the same terms, with `CCN(CC1CCOC1)C(=O)c1ccccc1S(=O)(=O)CC` (stereo not drawn) the figure was 6.872%.
As to `O=C(Cc1ccc2c(c1)OCCO2)N1CCCC(n2cccn2)C1` (stereo not drawn), where the note is “10 mM as filed; unlikely as a test dose”, the “Percent Effect” value was 49.54% and 51.7% and 51.33%.
The same measure, in the same setting: with `CCn1ccc(C(=O)N2CCOC(c3nc(-c4cccs4)no3)C2)n1` (stereo not drawn) the figure was -10.26% and 14.68% and 1.172%; with `OCC1CCCCN1c1ccc(-c2nc(-c3ccccc3F)no2)cn1` (stereo not drawn), 104% and 108.6% and 106.3%.
For the compound `Cc1nn(C)c(C)c1-c1cnc(C2CCCN(C)C2)cn1` (stereo not drawn), the “Percent Effect” value (10 mM as filed; unlikely as a test dose) is -21.75% and -20.87% and 0.3933%.
As to `CN(CC1(CO)CCCC1)c1nc2c(c(=O)[nH]1)Cc1ccccc1OC2`, the “Percent Effect” value (10 mM as filed; unlikely as a test dose) is 63.62% and 42.71%.
As for `Cc1ccnc(NC(=O)c2ccc(C)o2)c1`, the “Percent Effect” value (10 mM as filed; unlikely as a test dose) was -40.27% and -55.88%.
Turning to `Cc1ccc(C(O)CN2CCN(Cc3nccn3C)CC2)cc1C` (stereo not drawn), the “Percent Effect” value is listed as 1.122%.
On the same count and under the same terms, next, `CCN(CC)S(=O)(=O)c1cc2c3c(c1)c(C)cc(=O)n3CC2`: 16.61%.
Same read-out and setting: next, `O=C(NCc1ccc2c(c1)OCO2)[C@H]1C=CCN1c1ncccn1`: -8.12%; `CC(=O)N1CCOC(c2ccnc(N(C)C)n2)C1` (stereo not drawn): 3.741%; `CSc1ccc(OCCN2CCNC(=O)CC2)cc1`: -10.56%.
